Out of some 310,000 compounds screened, about 11,000 (3.5%) were called active. Not shown: some 4% with an inconclusive outcome. Many of the other results were omitted from the sample, so actives are more common in it than they were. Values without a mark were called inactive. The call rests on the fitted dose curve; in most records, active means well fitted inhibition curve with a large enough effect; inconclusive means small, poorly fitted or top-dose-only effect, or another doubt; inactive means no such curve, though single readings can be large or run the other way.
Potency means the concentration at half of the fitted maximal effect.

The experiment concerns the target 4'-phosphopantetheinyl transferase ffp (Bacillus subtilis) (UniProt Q9F4F7). Description: qHTS Assay for Inhibitors of Bacillus subtilis Sfp phosphopantetheinyl transferase (PPTase).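 Further: the enzyme is Sfp with the accession as filed and its product quenches rhodamine fluorescence.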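 On largest response in the series, negative = inhibition: 0% = enzyme reaction without inhibitor and -100% = no enzyme wells.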 The note with it: Biochemical Sfp PPTase activity. Summed up:
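After 15 min at room temperature with compound, 15 nM Sfp received 5 uM rhodamine-CoA plus 12.5 uM BHQ-2-ybbR (50 mM Hepes pH 7.6, 10 mM MgCl2). Rate came from the fluorescence difference over 30 min, ex 525/em 598 nm.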
In the case of `COc1ccc(S(=O)(=O)n2nc(C)c(S(=O)(=O)N3CCOCC3)c2C)cc1`, the largest response in the series, negative = inhibition was 8.67%. `Cc1nc(-c2ccc(Cl)cc2)sc1C(=O)NN`: the largest response in the series, negative = inhibition is 5.7%. On the same count and under the same terms, the value for `Cc1ccccc1NC(=O)CSc1nc2ccc(Nc3nc(N4CCOCC4)nc(N4CCOCC4)n3)cc2s1` was -16.9%. On to `O=C(Nc1nnc(-c2ccccc2F)s1)c1ccccc1F`, for which the largest response in the series, negative = inhibition is -1.78%. For `CC(O)c1nc2c(c(=O)n(C)c(=O)n2C)n1C` (centres undefined), the largest response in the series, negative = inhibition was 11.9%. `S=C(NCc1ccco1)Nc1ccc2c(c1)OCCO2`: the Potency is 28.2 µM (active). Turning to `O=C1Nc2ccccc2C12Nc1ccccc1S2` (centres undefined), the Potency is 20 µM (active). In the case of `CCOC(=O)c1sc(NC(=O)CSc2nc(C)cc(C(F)(F)F)n2)c(C#N)c1C`, the Potency was 20 µM (active). As for `CC(OC(=O)CN1C(=O)COc2ccccc21)C(=O)NCc1ccc(F)cc1` (centres undefined), the largest response in the series, negative = inhibition is 16.7%.

Turning to `Cc1ccccc1Cn1c(=O)[nH]c2ccccc21`, the largest response in the series, negative = inhibition is -2.4%. For `CCOC(=O)c1c(C)nc(-c2ccccc2)nc1NC(=O)C(C)C`, the largest response in the series, negative = inhibition is -3.48%.

Regarding `CC(C)C(C)NC(=O)COc1nc2ccccc2nc1N(C)C1CCCCC1` (centres undefined), the largest response in the series, negative = inhibition was -0.152%. Same read-out and setting: with `O=C(CSc1ccc(-c2ccc(Br)cc2)nn1)NCC1CCCO1` (centres undefined) the figure was 6.34%. In the case of `CSc1nc2ccc(S(=O)(=O)N3CCc4ccccc43)cc2s1`, the largest response in the series, negative = inhibition is 7.95%. For `COc1ccc(-c2nc3c(c4c2C[C@H](c2ccccc2)OC4)CN(C(=O)C2CC2)CC3)c(C)c1`, the largest response in the series, negative = inhibition is 12.8%. Same read-out and setting: with `COc1ccc(-c2cc(=O)oc3cc(OC(C)C(=O)NCC4CCC(C(=O)O)CC4)ccc23)cc1` (centres undefined) the figure was 18.5%; with `CC(CC(=O)N1CCN(c2ccccc2)CC1)c1ccccc1` (centres undefined), 3.18%.

Turning to `COc1ccc(C(CCN2CCOCC2)c2c(OC)cc(OC)c3c2OC(=O)CC3c2ccc(OC)cc2)cc1` (centres undefined), the largest response in the series, negative = inhibition is -11.3%. For the molecule `O=C(N/N=C/c1ccccn1)C12CC3CC(CC(C3)C1)C2`, the largest response in the series, negative = inhibition was -35%. With `COc1cccc(OCc2nnc3n2N=C(c2ccccc2)C(CC(=O)O)S3)c1` (centres undefined), the largest response in the series, negative = inhibition is 13.2%. On to `COC(=O)C1=C(C)N(C)C(=O)NC1c1ccc([N+](=O)[O-])o1` (centres undefined), for which the largest response in the series, negative = inhibition was 23.4%.

With `Cc1cccc(C(=O)NC(=S)N(C)C2CCCCC2)c1`, the largest response in the series, negative = inhibition is 17.9%.

Turning to `O=[N+]([O-])c1cccc2ncccc12`, the largest response in the series, negative = inhibition was 8.82%. As to `CCOc1ccc(N/C=C/C(=O)c2cc(OC)c(OC)c(OC)c2)cc1`, the largest response in the series, negative = inhibition is -7.21%. As for `CCCCn1c(N)c(N(CCOC)C(=O)c2oc3ccc(OC)cc3c2C)c(=O)[nH]c1=O`, the largest response in the series, negative = inhibition is 15.3%. Consider `O=C(c1cccc(C(=O)N2CCN(c3ccc(F)cc3)CC2)c1)N1CCN(c2ccc(F)cc2)CC1`, for which the largest response in the series, negative = inhibition was -15.2%. `S=C(c1ccc(-c2ccccc2)o1)N1CCCCC1`: the Potency is 8.91 µM (active).

Consider `CN(CCO)c1ccc(/C=N/Nc2nncc3ccccc23)cc1`, for which the largest response in the series, negative = inhibition is 6.72%.

In the case of `Cc1c(-c2cccc(Cl)c2)nc2ccccc2c1C(=O)OCC(=O)N(C)C1CCS(=O)(=O)C1` (centres undefined), the largest response in the series, negative = inhibition was 1.32%. For `CC(C)CCNc1nc(N2CCCC2)c2c(c1C#N)CCN(C)C2`, the Potency was 70.8 µM (active). On to `Cc1ccc(S(=O)(=O)Nc2nc3ccccc3nc2N2CCc3ccccc3C2)cc1`, for which the largest response in the series, negative = inhibition was 9.29%.

As for `O=C(Nc1nnc(S(=O)(=O)N2CCOCC2)s1)c1cccc(Br)c1`, the largest response in the series, negative = inhibition is 19.1%. In the case of `Cc1cc(NC(=O)CSc2nc3c(cc2C#N)CCCCC3)no1`, the largest response in the series, negative = inhibition is 15.4%. As for `O=C(c1cn(-c2ccccc2)nc1-c1cc2ccccc2oc1=O)N1CCOCC1`, the largest response in the series, negative = inhibition was -5.03%. Regarding `CC(=O)c1sc(N/N=C\c2ccc(C)cc2)nc1C`, the largest response in the series, negative = inhibition was -20.4%. The same measure, in the same setting: with `COc1cccc(/C=C2\C=C(c3ccc(C)cc3)OC2=O)c1OC(C)=O` the figure was -6.33%; with `COc1ccc(N(C(=O)c2snc(C(N)=O)c2N)C(C(=O)NC2CCCC2)c2ccc(C)o2)c(OC)c1` (centres undefined), -2.29%. Take `Cc1n[nH]c(C)c1S(=O)(=O)N1CCCC(C(=O)Nc2ccc(Br)cc2)C1` (centres undefined): the largest response in the series, negative = inhibition is 15.6%. For the molecule `COc1ccc2c(C)cc3nnnn3c2c1`, the largest response in the series, negative = inhibition was 7.5%.

Regarding `CCCCn1c(SCC(=O)NCC2CCCO2)nc2ccc(N3CCOCC3)cc2c1=O` (centres undefined), the Potency is 39.8 µM (active).

Consider `COc1ccc(S(=O)(=O)N2CCC(C(=O)N3CCCC3)CC2)cc1C`, for which the largest response in the series, negative = inhibition is 9.47%.

For the molecule `CCCCCn1c(SCCC(C)C)nc2c1c(=O)[nH]c(=O)n2C`, the Potency was 28.2 µM (active). Regarding `Cc1cc(C2=NNC(=Nc3ccc(S(=O)(=O)N4CCOCC4)cc3)SC2)c(C)n1CC1CCCO1` (centres undefined), the Potency is 22.4 µM (active). For `CS(=O)(=O)c1ccc2nc(NC(=O)CN3CCCCCC3)sc2c1`, the largest response in the series, negative = inhibition is -29.2%. `O=S(=O)(/N=C(/Nc1ccccn1)c1ccccc1)c1ccc(Cl)cc1`: the largest response in the series, negative = inhibition is 27.1%.

`O=C(N/N=C/c1ccco1)c1ccc(C(=O)N/N=C/c2ccco2)o1`: the largest response in the series, negative = inhibition is 22%. As to `CCOc1ccc(C(c2c(C)[nH][nH]c2=O)c2c(C)[nH][nH]c2=O)cc1OCC`, the largest response in the series, negative = inhibition is 2.34%.

Consider `Cc1nc(NC(=O)c2ccc3c(c2)OCCO3)ccc1Br`, for which the largest response in the series, negative = inhibition was -0.776%. In the case of `CC(=O)Nc1ccc(OCC(=O)NCc2ccc(C)cc2)cc1`, the largest response in the series, negative = inhibition is 11.1%. Regarding `CC(C)N(C(=O)c1ccc(-c2ccccc2F)cc1)C(C)C`, the largest response in the series, negative = inhibition was -2.72%.

Turning to `CCOc1ccc(C2C3=C(CCCC3=O)N(CC(=O)O)C3=C2C(=O)CCC3)cc1`, the largest response in the series, negative = inhibition is -3.36%. As to `CCOC(=O)CSc1nc2sc3c(c2c(=O)[nH]1)CC(C)(C)OC3`, the largest response in the series, negative = inhibition is -10.3%. Consider `O=C1CSC(=S)N1/N=C/c1ccc(O)c([N+](=O)[O-])c1`, for which the Potency was 39.8 µM (active). `O=C(O)C1CCCN1C1=NS(=O)(=O)c2ccccc21` (centres undefined): the largest response in the series, negative = inhibition was 13.1%. Turning to `COc1ccc(NS(=O)(=O)c2ccc(N3CCN(CCO)CC3)c([N+](=O)[O-])c2)cc1`, the largest response in the series, negative = inhibition was -0.783%. For `O=C(CN1CCN(c2ccccc2)CC1)Nc1ccc(F)cc1`, the largest response in the series, negative = inhibition is 7.85%. With `O=C(NCc1ccco1)C(c1ccncc1)N(C(=O)Cn1nnc2ccccc21)c1ccccc1` (centres undefined), the largest response in the series, negative = inhibition was 18%.

On to `O=C(CN1CCN(S(=O)(=O)c2cc(Cl)ccc2Cl)CC1)c1ccc(O)c(O)c1`, for which the Potency is 50.1 µM (active).

For `CCOC(=O)C(Sc1ncc(C#N)c(N)n1)C(C)C` (centres undefined), the Potency was 56.2 µM (active).

(Values after PubChem BioAssay AID1490 (National Center for Advancing Translational Sciences (NCATS), 2009).)
